Test results reported in PubChem BioAssay (NCI).
About 79,000 compounds went through this panel and 15% of them were active in at least one assay; those are over-represented in the sample as a whole. Calls of active or inactive are those of the source. Rule as the data show it: active = growth inhibition above about 70%; inactive = the rest.

Key:
[1] = NCI Yeast Anticancer Drug Screen. Data for the rad52 strain (AID 147);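 also: 0% = growth of vehicle-treated control cultures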; conditions: S. cerevisiae rad52 mutant growth inhibition, stronger effect = higher value
How it was run: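 The repair-mutant yeast strain was incubated with compounds, then growth was read and inhibition derived relative to vehicle.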

[2] = NCI Yeast Anticancer Drug Screen. Data for the wt1 strain (AID 149);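 also: 0% = growth of vehicle-treated wt1 cultures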; conditions: S. cerevisiae wt1 strain (SPY 50644) growth inhibition, stronger effect = higher value
How it was run: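 Using yeast strain wt1, compound-induced growth inhibition was determined against vehicle-treated cultures.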

[3] = NCI Yeast Anticancer Drug Screen. Data for the rad50EPP+ strain (AID 151);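 also: 0% = growth of vehicle-treated control cultures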; conditions: S. cerevisiae rad50 mutant strain, stronger effect = higher value
How it was run: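 Vehicle-normalised growth inhibition; rad50EPP+ yeast strain, altered in DNA damage repair, compound-treated.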

[4] = NCI Yeast Anticancer Drug Screen. Data for the mgt1 strain (AID 153); conditions: S. cerevisiae mgt1 mutant growth inhibition, stronger effect = higher value
How it was run: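 Vehicle-normalized growth inhibition is determined in mgt1 yeast, a strain selected for a defined alteration in DNA repair or cell cycle control.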

[5] = NCI Yeast Anticancer Drug Screen. Data for the rad50 strain (AID 155);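 also: 0% = growth of vehicle-only cultures of the same strain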; conditions: S. cerevisiae rad50 strain growth inhibition, stronger effect = higher value
How it was run: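 Relative growth inhibition (compound vs vehicle) was measured in yeast with a defined repair-gene alteration.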

[6] = NCI Yeast Anticancer Drug Screen. Data for the mec2-1 strain (AID 157); conditions: S. cerevisiae mec2-1 strain, stronger effect = higher value
How it was run: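 Mutant yeast (mec2-1) grown with compound; growth inhibition relative to vehicle control reported.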

[7] = NCI Yeast Anticancer Drug Screen. Data for the rad14 strain (AID 159);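 also: 0% = growth of vehicle-treated control cultures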; conditions: S. cerevisiae rad14 strain growth inhibition, stronger effect = higher value
How it was run: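 Screen for anticancer potential: a yeast strain altered in DNA damage repair is grown with compound, and reduced growth is quantified against vehicle controls.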

[8] = NCI Yeast Anticancer Drug Screen. Data for the sgs1 mgt1 strain (AID 161);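 also: 0% = growth of cultures given vehicle only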; conditions: S. cerevisiae sgs1 mgt1 strain, stronger effect = higher value
How it was run: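 Growth of a repair-deficient yeast mutant was monitored after compound treatment and expressed as inhibition relative to vehicle-treated cultures.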

[9] = NCI Yeast Anticancer Drug Screen. Data for the CLN2oe strain (AID 163);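 also: 0% = growth of vehicle-only control cultures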; conditions: S. cerevisiae CLN2oe strain, stronger effect = higher value
How it was run: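 Compounds are applied to yeast harbouring a defined cell-cycle control change; reduced growth compared with vehicle-treated controls gives the value.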

[10] = NCI Yeast Anticancer Drug Screen. Data for the cln2 rad14 strain (AID 165);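 also: 0% = growth equal to vehicle treated cultures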; conditions: S. cerevisiae cln2 rad14 strain, stronger effect = higher value
How it was run: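 Readout is yeast growth inhibition versus vehicle-treated controls, using a strain with cln2 and rad14 alterations exposed to compound.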

[11] = NCI Yeast Anticancer Drug Screen. Data for the bub3 strain (AID 167); conditions: S. cerevisiae bub3 mutant strain, stronger effect = higher value
How it was run: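 Screening used yeast with an engineered genetic alteration affecting cell cycle control. Compound-exposed cultures were compared with vehicle cultures, and reduced growth was taken as inhibition.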

[12] = NCI Yeast Anticancer Drug Screen. Data for the wt2 strain (AID 169);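 also: 0% = growth of vehicle-treated yeast cultures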; conditions: S. cerevisiae wt2 strain growth inhibition, stronger effect = higher value
How it was run: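 Against vehicle-treated controls, the growth of yeast exposed to each compound was compared, and the inhibition was recorded.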

[13] = NCI Yeast Anticancer Drug Screen. Data for the mlh1 strain (AID 171);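 also: 0% = growth of vehicle-treated control cultures of the same strain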; conditions: S. cerevisiae mlh1 strain growth inhibition, stronger effect = higher value
How it was run: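 Measured: yeast growth. Reference: vehicle-treated controls. Organism: strain with a defined alteration affecting DNA damage repair or cell cycle control, treated with compound.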

[14] = NCI Yeast Anticancer Drug Screen. Data for the mlh1 rad18 strain (AID 175); conditions: S. cerevisiae mlh1 rad18 strain growth inhibition, stronger effect = higher value
How it was run: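 Genetically defined yeast (DNA repair-deficient) exposed to compounds; growth inhibition determined relative to vehicle.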

[15] = NCI Yeast Anticancer Drug Screen. Data for the rad18 strain (AID 177); conditions: S. cerevisiae rad18 mutant growth inhibition, stronger effect = higher value
How it was run: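 Vehicle-treated cultures served as the baseline for scoring compound-induced growth inhibition in DNA-repair-mutant yeast.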

[16] = NCI Yeast Anticancer Drug Screen. Data for the sgs1 strain (AID 173);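 also: 0% = growth of vehicle-only control cultures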; conditions: S. cerevisiae sgs1 mutant, stronger effect = higher value
How it was run: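 Each compound was added to cultures of the altered yeast strain. Growth was recorded, and inhibition was derived by comparison with vehicle controls.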

[17] = at 5.0 µM (retest, dose inferred, filed as 0.5)
[18] = at 50.0 µM (retest, dose inferred, filed as 5.0)

Measured: growth inhibition

CCN(CC)CCC(=O)c1ccc(Oc2ccc(F)cc2)cc1
active: [1]; at 100.0 µM 83% | [2]; at 100.0 µM 80% | [3]; at 100.0 µM 93% | [4]; at 11.0 µM 76% | [4]; at 33.0 µM 92% | [4]; at 100.0 µM 94% | [5]; [18] 82% | [5]; at 100.0 µM 87% | [6]; [18] 87% | [6]; at 100.0 µM 95% | [7]; at 33.0 µM 79% | [7]; at 100.0 µM 81% | [8]; at 50.0 µM 76.5% | [11]; at 33.0 µM 83% | [11]; at 100.0 µM 97% | [12]; at 33.0 µM 71% | [12]; at 100.0 µM 80% | [13]; at 33.0 µM 73% | [13]; at 100.0 µM 83% | [14]; [18] 93% | [15]; at 100.0 µM 96%
inactive: [1]; at 1.2 µM -23% | [1]; at 3.7 µM -26% | [1]; at 11.0 µM -40% | [1]; at 33.0 µM 8% | [2]; at 1.2 µM -11% | [2]; at 3.7 µM 23% | [2]; at 11.0 µM 21% | [2]; at 33.0 µM -5% | [3]; at 1.2 µM -9% | [3]; at 3.7 µM -30% | [3]; at 11.0 µM 9% | [3]; at 33.0 µM 36% | [4]; at 1.2 µM 49% | [4]; at 3.7 µM 59% | [5]; at 1.2 µM -5% | [5]; at 3.7 µM -21% | [5]; [17] 46% | [5]; at 11.0 µM -17% | [5]; at 33.0 µM 2% | [5]; at 50.0 µM 57% | [6]; at 1.2 µM 17% | [6]; at 3.7 µM 35% | [6]; [17] 41% | [6]; at 11.0 µM 42% | [6]; at 33.0 µM 52% | [6]; at 50.0 µM 44.5% | [7]; at 1.2 µM 5% | [7]; at 3.7 µM 39% | [7]; at 11.0 µM 51% | [8]; [17] 62% | [8]; [18] 66% | [9]; at 1.2 µM 10% | [9]; at 3.7 µM 17% | [9]; at 11.0 µM 35% | [9]; at 33.0 µM 54% | [9]; at 100.0 µM 68% | [10]; [17] 21% | [10]; [18] 3% | [10]; at 50.0 µM 32.9% | [11]; at 1.2 µM 35% | [11]; at 3.7 µM 46% | [11]; [17] 55% | [11]; at 11.0 µM 58% | [11]; [18] 47% | [11]; at 50.0 µM 69.6% | [12]; at 1.2 µM 17% | [12]; at 3.7 µM 21% | [12]; at 11.0 µM 41% | [13]; at 1.2 µM 34% | [13]; at 3.7 µM 37% | [13]; at 11.0 µM 58% | [14]; [17] 65% | [14]; at 50.0 µM 47.5% | [15]; at 1.2 µM 4% | [15]; at 3.7 µM 26% | [15]; at 11.0 µM 27% | [15]; at 33.0 µM 52%

C(CCSC1=NCCN1)CSC1=NCCN1 (tested in a mixture with another compound)
active: [1]; at 11.0 µM 79% | [1]; at 33.0 µM 99% | [1]; at 100.0 µM 99% | [2]; at 33.0 µM 99% | [2]; at 100.0 µM 99% | [3]; at 11.0 µM 78% | [3]; at 33.0 µM 73% | [3]; at 100.0 µM 99% | [4]; at 11.0 µM 89% | [4]; at 33.0 µM 99% | [4]; at 100.0 µM 98% | [5]; at 11.0 µM 83% | [5]; at 33.0 µM 99% | [5]; [18] 98% | [5]; at 50.0 µM 99.2% | [5]; at 100.0 µM 98% | [6]; at 11.0 µM 94% | [6]; at 33.0 µM 99% | [6]; [18] 99% | [6]; at 50.0 µM 99.5% | [6]; at 100.0 µM 99% | [7]; at 11.0 µM 99% | [7]; at 33.0 µM 99% | [7]; at 100.0 µM 99% | [8]; [17] 73% | [8]; [18] 99% | [8]; at 50.0 µM 99.5% | [9]; at 33.0 µM 97% | [9]; at 100.0 µM 98% | [10]; [18] 98% | [10]; at 50.0 µM 97.6% | [11]; at 11.0 µM 94% | [11]; at 33.0 µM 99% | [11]; [18] 98% | [11]; at 50.0 µM 99% | [11]; at 100.0 µM 98% | [12]; at 33.0 µM 99% | [12]; at 100.0 µM 99% | [16]; at 11.0 µM 86% | [16]; at 33.0 µM 99% | [16]; at 100.0 µM 99% | [14]; [17] 77% | [14]; [18] 98% | [14]; at 50.0 µM 99% | [15]; at 11.0 µM 91% | [15]; at 33.0 µM 99% | [15]; at 100.0 µM 99%
inactive: [1]; at 1.2 µM 20% | [1]; at 3.7 µM 39% | [2]; at 1.2 µM -3% | [2]; at 3.7 µM 9% | [2]; at 11.0 µM 41% | [3]; at 1.2 µM 30% | [3]; at 3.7 µM 46% | [4]; at 1.2 µM -2% | [4]; at 3.7 µM 18% | [5]; at 1.2 µM 21% | [5]; at 3.7 µM 44% | [5]; [17] 59% | [6]; at 1.2 µM 5% | [6]; at 3.7 µM 28% | [6]; [17] 43% | [7]; at 1.2 µM 5% | [7]; at 3.7 µM 27% | [9]; at 1.2 µM -5% | [9]; at 3.7 µM 6% | [9]; at 11.0 µM 29% | [10]; [17] 16% | [11]; at 1.2 µM -8% | [11]; at 3.7 µM 12% | [11]; [17] 5% | [12]; at 1.2 µM -2% | [12]; at 3.7 µM 10% | [12]; at 11.0 µM 63% | [16]; at 1.2 µM 11% | [16]; at 3.7 µM 35% | [15]; at 1.2 µM 26% | [15]; at 3.7 µM 52%
